Measurements taken from the supplement of paper PMC12067093, “Discovery and optimisation of a covalent ligand for TRIM25 and its application to targeted protein ubiquitination” (Chemical Science, 2025).
Targets with the largest changes are over-represented here; the source holds about 21,000 in all.

Compound: CC1Cc2ccccc2N1C(=O)C1CCCN(C1)C(=O)CCl (mixture of isomers) [TRIM25 ligand 11 (diastereomer mixture)]
Assay: probe-labelled cysteine peptide fold change vs DMSO (competition) (log2 fold change); higher = less target engagement (more negative = stronger competition)
Conditions: THP-1, incubation time: 4 h
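Note: competitive chemoproteomic profiling in live THP-1 cells with an iodoacetamide desthiobiotin (IA-DTB) probe, comparing probe-labelled peptide intensities in compound-treated cells against DMSO-treated controls.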

Chain of UniProt Q2NL82 (Q2NL82 whole entry, looked up): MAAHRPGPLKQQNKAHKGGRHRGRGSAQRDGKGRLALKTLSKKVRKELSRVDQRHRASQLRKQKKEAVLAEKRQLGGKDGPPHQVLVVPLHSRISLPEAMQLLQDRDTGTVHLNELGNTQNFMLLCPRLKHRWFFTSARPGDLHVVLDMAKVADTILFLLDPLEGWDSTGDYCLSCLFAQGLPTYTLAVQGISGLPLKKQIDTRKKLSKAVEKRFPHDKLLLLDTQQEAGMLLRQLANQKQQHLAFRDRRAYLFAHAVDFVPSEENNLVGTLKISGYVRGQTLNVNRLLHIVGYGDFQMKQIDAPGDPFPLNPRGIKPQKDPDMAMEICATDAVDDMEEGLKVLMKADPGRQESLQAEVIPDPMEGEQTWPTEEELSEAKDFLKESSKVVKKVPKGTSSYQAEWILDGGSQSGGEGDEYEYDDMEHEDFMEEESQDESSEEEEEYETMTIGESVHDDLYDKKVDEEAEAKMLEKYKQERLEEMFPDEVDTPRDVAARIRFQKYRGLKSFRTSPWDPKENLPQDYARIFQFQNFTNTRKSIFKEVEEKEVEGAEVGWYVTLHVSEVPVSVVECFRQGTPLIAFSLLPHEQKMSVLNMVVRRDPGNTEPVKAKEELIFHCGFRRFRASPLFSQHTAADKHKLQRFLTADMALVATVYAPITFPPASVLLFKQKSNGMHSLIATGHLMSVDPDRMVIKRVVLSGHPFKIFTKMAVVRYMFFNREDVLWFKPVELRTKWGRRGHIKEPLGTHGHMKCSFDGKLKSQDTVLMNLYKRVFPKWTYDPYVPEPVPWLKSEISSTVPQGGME
Chain of UniProt Q9H3M7 (Q9H3M7 whole entry, looked up): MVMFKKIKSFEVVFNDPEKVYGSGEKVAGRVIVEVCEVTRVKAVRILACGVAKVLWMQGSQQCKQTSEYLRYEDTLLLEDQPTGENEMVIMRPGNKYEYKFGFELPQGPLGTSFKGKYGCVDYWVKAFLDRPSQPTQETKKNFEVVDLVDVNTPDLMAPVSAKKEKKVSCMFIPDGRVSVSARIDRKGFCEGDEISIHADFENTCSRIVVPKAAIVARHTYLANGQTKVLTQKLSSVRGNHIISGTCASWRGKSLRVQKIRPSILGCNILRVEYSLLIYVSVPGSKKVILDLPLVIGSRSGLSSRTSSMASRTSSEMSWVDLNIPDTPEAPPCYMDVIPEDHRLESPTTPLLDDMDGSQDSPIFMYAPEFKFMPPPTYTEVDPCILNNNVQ
Chain of UniProt O94967 (O94967 whole entry, looked up): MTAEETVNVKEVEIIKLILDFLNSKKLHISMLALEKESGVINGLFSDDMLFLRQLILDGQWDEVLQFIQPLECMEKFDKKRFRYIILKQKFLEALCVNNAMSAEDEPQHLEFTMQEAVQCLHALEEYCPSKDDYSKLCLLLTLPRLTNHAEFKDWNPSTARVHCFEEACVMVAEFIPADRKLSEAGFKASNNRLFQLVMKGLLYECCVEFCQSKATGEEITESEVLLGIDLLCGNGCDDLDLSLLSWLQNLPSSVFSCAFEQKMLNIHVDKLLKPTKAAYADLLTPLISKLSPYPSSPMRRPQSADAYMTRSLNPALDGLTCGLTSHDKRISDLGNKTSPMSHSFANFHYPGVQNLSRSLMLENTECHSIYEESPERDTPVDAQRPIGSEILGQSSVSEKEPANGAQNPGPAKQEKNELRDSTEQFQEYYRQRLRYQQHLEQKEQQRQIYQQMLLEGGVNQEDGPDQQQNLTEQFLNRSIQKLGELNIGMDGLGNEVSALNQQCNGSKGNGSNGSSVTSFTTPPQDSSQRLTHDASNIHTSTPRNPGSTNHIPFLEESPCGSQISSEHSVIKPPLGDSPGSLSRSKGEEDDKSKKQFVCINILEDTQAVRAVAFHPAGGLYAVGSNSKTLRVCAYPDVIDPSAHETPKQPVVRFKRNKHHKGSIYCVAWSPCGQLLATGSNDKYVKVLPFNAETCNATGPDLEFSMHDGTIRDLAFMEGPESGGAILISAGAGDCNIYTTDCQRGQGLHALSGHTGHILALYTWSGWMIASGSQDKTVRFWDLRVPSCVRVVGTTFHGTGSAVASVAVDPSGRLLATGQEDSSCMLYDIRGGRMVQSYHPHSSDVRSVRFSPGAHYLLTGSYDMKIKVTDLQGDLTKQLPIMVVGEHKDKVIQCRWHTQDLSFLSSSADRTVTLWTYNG
Chain of UniProt Q9H6Y2 (Q9H6Y2 whole entry, looked up): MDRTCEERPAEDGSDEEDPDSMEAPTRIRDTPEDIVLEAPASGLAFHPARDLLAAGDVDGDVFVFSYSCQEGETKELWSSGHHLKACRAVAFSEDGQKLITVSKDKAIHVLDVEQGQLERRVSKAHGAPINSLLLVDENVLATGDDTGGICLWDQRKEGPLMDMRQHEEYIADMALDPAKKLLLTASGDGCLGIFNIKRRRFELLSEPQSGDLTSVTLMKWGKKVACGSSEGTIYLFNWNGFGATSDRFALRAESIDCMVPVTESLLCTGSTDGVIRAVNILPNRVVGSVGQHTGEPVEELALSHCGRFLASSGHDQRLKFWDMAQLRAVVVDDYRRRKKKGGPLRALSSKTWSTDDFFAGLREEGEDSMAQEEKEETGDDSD
Chain of UniProt Q8IWV8 (Q8IWV8 whole entry, looked up): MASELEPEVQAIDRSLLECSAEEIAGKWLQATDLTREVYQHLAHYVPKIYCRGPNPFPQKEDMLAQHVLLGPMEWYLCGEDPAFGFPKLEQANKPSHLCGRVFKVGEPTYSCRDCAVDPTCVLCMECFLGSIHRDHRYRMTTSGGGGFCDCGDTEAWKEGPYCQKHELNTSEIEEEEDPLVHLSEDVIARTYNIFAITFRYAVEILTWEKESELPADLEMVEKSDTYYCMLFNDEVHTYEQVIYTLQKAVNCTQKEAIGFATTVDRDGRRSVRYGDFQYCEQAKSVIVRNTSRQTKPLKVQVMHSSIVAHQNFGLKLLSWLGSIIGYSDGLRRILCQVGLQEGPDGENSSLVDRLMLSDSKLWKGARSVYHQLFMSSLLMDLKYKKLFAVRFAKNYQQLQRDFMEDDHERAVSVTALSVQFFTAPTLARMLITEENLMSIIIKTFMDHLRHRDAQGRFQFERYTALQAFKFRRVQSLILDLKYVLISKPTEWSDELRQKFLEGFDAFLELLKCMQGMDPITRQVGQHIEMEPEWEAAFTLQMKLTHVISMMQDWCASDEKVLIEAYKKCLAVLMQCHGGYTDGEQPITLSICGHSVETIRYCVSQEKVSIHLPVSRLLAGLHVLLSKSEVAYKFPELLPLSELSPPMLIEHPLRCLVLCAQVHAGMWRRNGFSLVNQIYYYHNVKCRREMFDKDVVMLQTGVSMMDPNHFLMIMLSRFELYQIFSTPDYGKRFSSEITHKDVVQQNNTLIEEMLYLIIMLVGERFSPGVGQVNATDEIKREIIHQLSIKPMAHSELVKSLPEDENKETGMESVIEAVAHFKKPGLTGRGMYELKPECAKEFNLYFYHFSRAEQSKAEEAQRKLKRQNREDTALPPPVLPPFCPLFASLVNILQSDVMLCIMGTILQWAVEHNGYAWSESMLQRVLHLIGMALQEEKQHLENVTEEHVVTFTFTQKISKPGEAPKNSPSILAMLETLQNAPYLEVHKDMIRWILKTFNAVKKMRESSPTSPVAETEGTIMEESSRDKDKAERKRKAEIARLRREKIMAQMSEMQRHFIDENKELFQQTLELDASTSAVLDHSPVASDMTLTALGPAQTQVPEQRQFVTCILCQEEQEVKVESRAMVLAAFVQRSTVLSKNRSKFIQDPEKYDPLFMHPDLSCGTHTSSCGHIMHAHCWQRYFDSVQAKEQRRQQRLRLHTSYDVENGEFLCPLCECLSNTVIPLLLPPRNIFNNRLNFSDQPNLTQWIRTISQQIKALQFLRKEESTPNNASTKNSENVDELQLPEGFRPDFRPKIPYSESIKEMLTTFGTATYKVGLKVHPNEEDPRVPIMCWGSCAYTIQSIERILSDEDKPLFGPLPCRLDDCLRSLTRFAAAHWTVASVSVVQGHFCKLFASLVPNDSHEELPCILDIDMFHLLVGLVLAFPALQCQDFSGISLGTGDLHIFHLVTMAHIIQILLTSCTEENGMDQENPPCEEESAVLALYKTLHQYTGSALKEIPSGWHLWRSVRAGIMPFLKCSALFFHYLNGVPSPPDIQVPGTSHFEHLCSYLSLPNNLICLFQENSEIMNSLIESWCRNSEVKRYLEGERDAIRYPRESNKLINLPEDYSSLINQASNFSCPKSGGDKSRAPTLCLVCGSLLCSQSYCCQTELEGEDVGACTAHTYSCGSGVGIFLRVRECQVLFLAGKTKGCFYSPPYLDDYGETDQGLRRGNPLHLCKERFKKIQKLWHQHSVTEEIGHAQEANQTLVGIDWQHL
Chain of UniProt Q9H832 (Q9H832 whole entry, looked up): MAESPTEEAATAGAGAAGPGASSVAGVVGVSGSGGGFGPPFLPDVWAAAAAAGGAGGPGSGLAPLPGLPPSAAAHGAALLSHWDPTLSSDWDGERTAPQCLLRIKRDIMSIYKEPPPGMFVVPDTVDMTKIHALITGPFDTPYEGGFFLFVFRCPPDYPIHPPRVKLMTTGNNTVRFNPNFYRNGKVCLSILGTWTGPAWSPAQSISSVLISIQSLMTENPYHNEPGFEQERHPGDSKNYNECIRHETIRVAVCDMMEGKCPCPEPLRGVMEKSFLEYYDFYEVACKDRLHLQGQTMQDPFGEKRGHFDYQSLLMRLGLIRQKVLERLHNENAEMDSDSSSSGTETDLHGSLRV
Chain of UniProt Q99757 (Q99757 whole entry, looked up): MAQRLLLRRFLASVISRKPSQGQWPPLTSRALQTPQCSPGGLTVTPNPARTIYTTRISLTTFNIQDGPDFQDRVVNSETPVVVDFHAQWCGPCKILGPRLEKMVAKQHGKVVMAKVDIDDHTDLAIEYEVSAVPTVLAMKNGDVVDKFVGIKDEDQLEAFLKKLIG

Target | probe-labelled cysteine peptide fold change (10 µM) | probe-labelled cysteine peptide fold change (50 µM)
WDFY4_Q6ZS81_835_QWPDLEERMDEGDAAIMHPGVVCIMVR (UniProt Q6ZS81) | -0.279 | -0.333
USP20_Q9Y2K6_8_DLCPHLDSIGEVTKEDLLLK (UniProt Q9Y2K6) | -0.12 | -0.352
TXNIP_Q9H3M7_36_VIVEVCEVTR (UniProt Q9H3M7) | 0.136 | 0.375
UBR2_Q8IWV8_1360_ILSDEDKPLFGPLPCR (UniProt Q8IWV8) | -0.139 | -0.289
WDFY4_Q6ZS81_878_QVMCEAGLLGTLMASCHR (UniProt Q6ZS81) | 0.0899 | -0.0334
TSFM_P43897_149_FQLLVQQVALGTMMHCQTLK (UniProt P43897) | -0.117 | -0.0693
TXN2_Q99757_90+93_VVNSETPVVVDFHAQWCGPCK (UniProt Q99757) | -0.411 | -1.31
TRMT61A_Q96FX7_209_FCSFSPCIEQVQR (UniProt Q96FX7) | -0.023 | -0.323
VPS11_Q9H270_586_EAPGCR (UniProt Q9H270) | 0.694 | 1.1
TSR1_Q2NL82_618_AKEELIFHCGFR (UniProt Q2NL82) | 0.00999 | 0.0707
WDR47_O94967_322_SLNPALDGLTCGLTSHDK (UniProt O94967) | 0.104 | -0.116
WDR55_Q9H6Y2_5_TCEERPAEDGSDEEDPDSMEAPTR (UniProt Q9H6Y2) | -0.76 | -0.645
UNC45A_Q9H3U1_503_ALVGLCK (UniProt Q9H3U1) | 0.0324 | 0.188
UBE2Z_Q9H832_243_NYNECIR (UniProt Q9H832) | -0.049 | -0.0648
